The full ranking holds about 33,000 sequences; the median of “e-score” is about -0.05, and the highest 2% start at about 0.38. The sample holds the highest values, similar sequences and a random draw of the others, so the mix is not that of the screen.

In the assay the target is T1, SIX1-Q177R homeodomain (human, UniProt Q15475 108-198, Q177R).
T1 sequence: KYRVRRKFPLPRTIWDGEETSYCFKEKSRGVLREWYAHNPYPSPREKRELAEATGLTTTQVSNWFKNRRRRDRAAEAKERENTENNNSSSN
Briefly: universal protein binding microarray; Universal all-10-mer PBM (8x60K, AMADID 030236), 300 nM GST-tagged protein, Alexa Fluor 488 anti-GST; buffer, salt, pH and temperature not stated (as in Berger); high values mean tight binding. The conditions noted are these: protein: ivt; tags: N-terminal GST; dsDNA, one strand shown. The method in brief: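 Duplicate protein binding microarrays (universal 'all 10-mer', 8×60K format) were incubated with GST-tagged homeodomains at 300 nM final concentration. Binding was quantified as 8-mer E-scores with the Universal PBM Analysis Suite.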
For CCCCTCCA, the binding signal was 0.195 ± 0.0175 E-score.

Take GATACGGA: the binding signal was 0.215 ± 0.00231 E-score. Then AAAACACA, with 0.188 ± 0.0109 E-score; and ACCCCCGA, with 0.298 ± 0.0252 E-score.

In the case of ATTAACCC, the binding signal turned out to be 0.187 ± 0.00393 E-score. On to ACGGATAC, for which the binding signal amounted to 0.28 ± 0.00317 E-score. Consider CCATGACA, for which the binding signal was found to be 0.222 ± 0.0113 E-score. Then ATTACTCC, with 0.287 ± 0.0213 E-score; and GTGTTTTA, with 0.361 ± 0.026 E-score. Under AAGAGTTA stands 0.172 ± 0.0103 E-score; under TGGGTACA, 0.29 ± 0.00578 E-score. Then CGGTGCAC, with 0.296 ± 0.017 E-score.

As for ACCTAGGT, the binding signal was found to be 0.157 ± 0.0301 E-score.

CCACACCA: the binding signal amounted to 0.393 ± 0.0307 E-score. Under AACACGTC stands 0.309 ± 0.0249 E-score; under CGTGTTGC, 0.333 ± 0.0224 E-score; under ACCACACC, 0.407 ± 0.0186 E-score. In the case of CGTGTGGC, the binding signal is 0.181 ± 0.00793 E-score.

Consider ACACATAG, for which the binding signal amounted to 0.155 ± 0.0872 E-score.

Consider GTGGGACA, for which the binding signal was 0.171 ± 0.0189 E-score. With CGAGACAC, the binding signal was determined as 0.389 ± 0.0103 E-score. As for AGTAGGGG, the binding signal was found to be 0.196 ± 0.0406 E-score. Take CACTCGGA: the binding signal amounted to 0.177 ± 0.0507 E-score. Then ATGAACCC, with 0.198 ± 0.0247 E-score; and ATAGGGGG, with 0.259 ± 0.00343 E-score; and GTGGTGCA, with 0.189 ± 0.00669 E-score. Then CACACGAA, with 0.217 ± 0.0302 E-score; and GGTGTGTA, with 0.411 ± 0.0106 E-score. Under ACACTACT stands 0.393 ± 0.0188 E-score; under CGAAACCC, 0.16 ± 0.0514 E-score.

On to AGTGTGGA, for which the binding signal was determined as 0.162 ± 0.0186 E-score. Take CACGCACG: the binding signal came to 0.304 E-score. Then CAAAGGGG, with 0.188 ± 0.0422 E-score. Take ACGTAGAG: the binding signal worked out at 0.156 ± 0.0478 E-score. As to AGGTGGTG, the binding signal amounted to 0.287 ± 0.0143 E-score. Under CTAACACC stands 0.478 ± 0.00653 E-score; under AGGGTATG, 0.226 ± 0.0255 E-score; under ACTGTGTG, 0.177 ± 0.0389 E-score.

Take AGACACAC: the binding signal turned out to be 0.316 ± 0.0332 E-score. Then ACACTGGG, with 0.412 ± 0.0164 E-score; and ACCCCTTA, with 0.228 ± 0.014 E-score.

With CGTGTAGA, the binding signal was found to be 0.379 ± 0.0134 E-score.

Take CCATACAC: the binding signal stood at 0.3962 ± 0.00378 E-score.

Consider TACACTGA, for which the binding signal worked out at 0.394 ± 0.0104 E-score.

As to GTAGTGAC, the binding signal came to 0.26 ± 0.0183 E-score. Then CCGACACA, with 0.295 ± 0.0445 E-score; and GTATGATA, with 0.18 ± 0.0375 E-score; and CCGCCCCA, with 0.239 ± 0.0124 E-score. Under AGAACACG stands 0.356 ± 0.0118 E-score. Turning to GGGGTGGA, the binding signal was 0.159 ± 0.0262 E-score. In the case of TAACACGA, the binding signal came out at 0.399 ± 0.00944 E-score. Under ACACTGCG stands 0.383 ± 0.00512 E-score.

With ACAAGTGT, the binding signal came to 0.344 ± 0.0292 E-score. Then AACACATA, with 0.17 ± 0.0243 E-score. Under GCGTGCTA stands 0.151 ± 0.031 E-score; under ATGAGGGG, 0.195 ± 0.0319 E-score. Consider GGATCCCA, for which the binding signal turned out to be 0.235 ± 0.0247 E-score. Then ACTGACCC, with 0.213 ± 0.011 E-score; and CCGTACCC, with 0.1577 ± 0.00155 E-score. Then ACACGGGG, with 0.4516 ± 0.00397 E-score; and CCCTCTAC, with 0.205 ± 0.0116 E-score; and GGGTCAAA, with 0.171 ± 0.0267 E-score.

As to GAACACTC, the binding signal was found to be 0.374 ± 0.0139 E-score. Under GAAGGGTA stands 0.169 ± 0.0222 E-score. Then CCGTGCGA, with 0.155 ± 0.0514 E-score; and ACTCCAGG, with 0.228 ± 0.00384 E-score; and CGGGTCAC, with 0.246 ± 0.0313 E-score. Under TGTAGAAA stands 0.225 ± 0.0216 E-score; under CGGGAGTA, 0.26 ± 0.0317 E-score. Regarding CCCCATAG, the binding signal is 0.209 ± 0.0311 E-score. Under CCGCCACA stands 0.282 ± 0.0124 E-score.

On to AGGTGACT, for which the binding signal was 0.165 ± 0.006 E-score. Consider GCAAACAC, for which the binding signal was found to be 0.351 ± 0.00619 E-score. As to ACCCGGGA, the binding signal was found to be 0.192 ± 0.0367 E-score. Under ATATGGTG stands 0.245 ± 0.0104 E-score. Under CACCTTGG stands 0.344 ± 0.0104 E-score.

With AAAGGTGT, the binding signal came out at 0.452 ± 0.0138 E-score. Under CGGGGTAA stands 0.235 ± 0.0071 E-score; under ACCTCACA, 0.244 ± 0.00679 E-score.

As to AGGGTGTG, the binding signal was found to be 0.4 ± 0.015 E-score.

With ACCGTGTC, the binding signal was 0.428 ± 0.0209 E-score. On to CACCAATA, for which the binding signal turned out to be 0.276 ± 0.0342 E-score. Then ACCACGCA, with 0.24 ± 0.0201 E-score.
